# Measured values published in PubChem BioAssay.
# Active and inactive are the calls of the source. How the calls were made is not given here.
# Assay: inhibitors of hydroxyurea-induced Chk1 phosphorylation, primary screen, imaging, HeLa, phospho-Chk1 nuclear intensity (AID 1187); further: test concentration not given here
# Conditions: hydroxyurea-induced phospho-Chk1 immunofluorescence imaging, higher = more signal
row,Compound,z-score
1,CCCC[C@@H]1C[C@H]1[C@@H](NS(=O)(=O)c1cccc2cccnc12)c1ccc(-c2ccccc2)cc1,0.189 (inactive)
2,CC(C)N1CC=CC23O[C@@H]4C=CCCOC(=O)C4[C@H]2C(=O)N(CCCCCCO)[C@@H]3C1=O (some centres undefined),-0.286 (inactive)
3,CC(C)=C1C(=O)C(c2ccccc2)=C2CN3C(=O)N(CCc4ccccc4)C(=O)[C@]3(Cc3ccc(F)cc3)[C@H]21,0.314 (inactive)
4,CO[C@H]1O[C@H](CO)[C@@H](OC(=O)Nc2ccc(C#N)cc2)[C@H](OC(=O)c2cc3ccccc3[nH]2)[C@H]1OC(=O)c1cc2ccccc2[nH]1,-0.52 (inactive)
5,[N-]=[N+]=NCc1ccccc1[C@@H]1OC(c2ccc(OCCCO)cc2)=N[C@]1(Cc1ccccc1)C(=O)N1CCOCC1,-1.03 (inactive)
6,CC(C)c1ccc(NN2C(C(O)c3ccc4c(c3)OCO4)C=CC3C(=O)N(c4ccccc4)C(=O)C32)cc1 (centres undefined),-0.575 (inactive)
7,COCC(=C=CC[C@@H](O)c1ccccc1OCCO)CCO,-0.534 (inactive)
8,CC(C)OC(=O)C=C1C[C@@H](c2ccc(C#N)cc2)O[C@@H](c2ccc(C#N)cc2)O1,0.219 (inactive)
9,CC(C)(C)N1CC=CC23O[C@@H]4C=CCCOC(=O)C4[C@H]2C(=O)N(CCCCCO)[C@@H]3C1=O (some centres undefined),-1.13 (inactive)
